Laboratory results as given in ChEMBL document CHEMBL2218924, “A broad activity screen in support of a chemogenomic map for kinase signalling research and drug discovery” (Biochem J, 2013).

target: T1, 3-phosphoinositide-dependent protein kinase 1 (Homo sapiens) (UniProt O15530); conditions: at 10 µM
T1 sequence (whole entry): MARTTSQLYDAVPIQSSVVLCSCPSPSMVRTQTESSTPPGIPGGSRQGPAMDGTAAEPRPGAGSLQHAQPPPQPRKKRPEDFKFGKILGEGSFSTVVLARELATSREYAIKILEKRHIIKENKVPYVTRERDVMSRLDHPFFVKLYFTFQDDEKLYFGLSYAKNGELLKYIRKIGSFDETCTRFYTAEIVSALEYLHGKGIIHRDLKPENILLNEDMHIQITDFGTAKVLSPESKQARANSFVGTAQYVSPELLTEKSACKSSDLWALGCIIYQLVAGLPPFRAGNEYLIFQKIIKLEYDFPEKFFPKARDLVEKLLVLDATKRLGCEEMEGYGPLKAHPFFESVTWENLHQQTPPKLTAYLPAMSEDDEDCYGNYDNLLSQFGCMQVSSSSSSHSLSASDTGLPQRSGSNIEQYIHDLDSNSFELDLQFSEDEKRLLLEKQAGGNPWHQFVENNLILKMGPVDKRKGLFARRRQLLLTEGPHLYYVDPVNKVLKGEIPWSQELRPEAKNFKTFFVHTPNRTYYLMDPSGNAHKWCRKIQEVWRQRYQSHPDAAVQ

Question: For COc1ccc2c(c1)c(C1=C(c3c[nH]c4ccccc34)C(=O)NC1=O)cn2CCCN(C)C, which residual activity is on record?
Answer: The residual activity was 14%.

Question: For Nc1ncnc2c1cnn2-c1ccccc1, which residual activity is on record?
Answer: The residual activity was 87%.

Question: Which residual activity does the source give for c1ccc(-c2cnc(Nc3ccc(OCCN4CCCC4)cc3)s2)cc1 here?
Answer: The residual activity was 114%.

Question: O=C(O)/C=C/c1cc(Br)c(Br)c(Br)c1Br was tested. Which residual activity did it give?
Answer: The residual activity was 99%.

Question: CC(C)(C)c1nc2c3ccc(F)cc3c3c(=O)[nH]ccc3c2[nH]1 was tested. Which residual activity did it give?
Answer: Its residual activity is 1%.

Question: With O=C1Cc2c([nH]c3ccc([N+](=O)[O-])cc23)-c2ccccc2N1 as the compound, how does the residual activity read?
Answer: The residual activity was 45%.

Question: For CCN(CC)CCNC(=O)c1c(C)[nH]c(/C=C2\C(=O)Nc3ccc(Cl)cc32)c1C, which residual activity is on record?
Answer: Its residual activity is 39%.

Question: How did the residual activity turn out when O=C(CCCc1ccc(-c2ccccc2F)cc1)Nc1ccc(O)cc1 was run?
Answer: The residual activity was 90%.

Question: How did the residual activity turn out when O=C1NC(=O)C(c2c[nH]c3ccccc23)=C1c1c[nH]c2ccccc12 was run?
Answer: The residual activity was 18%.

Question: Which residual activity does the source give for Nc1ncnc2[nH]nc(Nc3ccc(F)cc3)c12 here?
Answer: The residual activity was 40%.

Question: Cn1c2ccccc2c2c3c(c4c5ccccc5n(CCC#N)c4c21)CNC3=O was tested. Which residual activity did it give?
Answer: Its residual activity is 6%.

Question: Which residual activity does the source give for CCCCc1c(-c2ccc(OC)cc2)[nH]c2nccnc12 here?
Answer: Its residual activity is 65%.

Question: How did the residual activity turn out when COc1cc2c(cc1OC)-c1n[nH]c(Nc3cccc(F)c3)c1C2 was run?
Answer: Its residual activity is 106%.

Question: How did the residual activity turn out when O=C(c1cc2cc(O)ccc2[nH]1)c1cc2cc(O)ccc2[nH]1 was run?
Answer: The residual activity was 23%.

Question: How did the residual activity turn out when CC(C)(C)n1nc(Cc2cccc3ccccc23)c2c(N)ncnc21 was run?
Answer: The residual activity was 117%.

Question: Nc1ncnc2c1c(-c1ccc(Oc3ccccc3)cc1)cn2C1CCCC1 was tested. Which residual activity did it give?
Answer: Its residual activity is 95%.

Question: Which residual activity does the source give for O=C1NC(=O)c2c1c1c3ccccc3[nH]c1n1cncc21 here?
Answer: Its residual activity is 39%.

Question: With NC(=O)Nc1sc(-c2ccc(F)cc2)cc1C(N)=O as the compound, how does the residual activity read?
Answer: The residual activity was 17%.

target: cAMP-dependent protein kinase catalytic subunit alpha (Homo sapiens) (UniProt P17612); conditions: at 1 µM

Question: For COc1ccc2c(c1)c(C1=C(c3c[nH]c4ccccc34)C(=O)NC1=O)cn2CCCN(C)C, which residual activity is on record?
Answer: The residual activity was 37%.

Question: With c1ccc(-c2cnc(Nc3ccc(OCCN4CCCC4)cc3)s2)cc1 as the compound, how does the residual activity read?
Answer: The residual activity was 78%.

Question: NCCNc1ncc(C(N)=O)c(Nc2cccc(C(F)(F)F)c2)n1 was tested. Which residual activity did it give?
Answer: Its residual activity is 114%.

Question: For O=C(O)/C=C/c1cc(Br)c(Br)c(Br)c1Br, which residual activity is on record?
Answer: The residual activity was 96%.

Question: How did the residual activity turn out when COc1cc2ncnc(Nc3cccc(Cl)c3)c2cc1OC was run?
Answer: Its residual activity is 111%.

Question: Which residual activity does the source give for CCN(CC)CCNC(=O)c1c(C)[nH]c(/C=C2\C(=O)Nc3ccc(Cl)cc32)c1C here?
Answer: Its residual activity is 81%.

Question: COc1cc2nccc(Oc3ccc(NC(=S)NC(=O)c4ccccc4C)cc3)c2cc1OC was tested. Which residual activity did it give?
Answer: Its residual activity is 90%.

Question: For O=C(CCCc1ccc(-c2ccccc2F)cc1)Nc1ccc(O)cc1, which residual activity is on record?
Answer: Its residual activity is 107%.

Question: How did the residual activity turn out when Oc1cccc(-c2nc(N3CCOCC3)c3oc4ncccc4c3n2)c1 was run?
Answer: Its residual activity is 95%.

Question: With O=C(c1ccccc1)c1ccc(N2CCOCC2)cc1O as the compound, how does the residual activity read?
Answer: Its residual activity is 69%.

Question: How did the residual activity turn out when N#C/C(=C\c1ccc(O)c(O)c1)C(=O)NCc1ccccc1 was run?
Answer: Its residual activity is 76%.

Question: With COc1ccc(-c2cnc3c(-c4ccsc4)cnn3c2)cc1 as the compound, how does the residual activity read?
Answer: Its residual activity is 80%.

Question: How did the residual activity turn out when CCCCc1c(-c2ccc(OC)cc2)[nH]c2nccnc12 was run?
Answer: Its residual activity is 86%.

Question: For Cn1sc(=O)n(Cc2ccccc2)c1=O, which residual activity is on record?
Answer: Its residual activity is 91%.

Question: How did the residual activity turn out when O=C(c1cc2cc(O)ccc2[nH]1)c1cc2cc(O)ccc2[nH]1 was run?
Answer: Its residual activity is 74%.

Question: How did the residual activity turn out when CC(C)(C)n1nc(Cc2cccc3ccccc23)c2c(N)ncnc21 was run?
Answer: The residual activity was 34%.

Question: With Nc1ncnc2c1c(-c1ccc(Oc3ccccc3)cc1)cn2C1CCCC1 as the compound, how does the residual activity read?
Answer: The residual activity was 85%.

Question: With O=C1NC(=O)c2c1c1c3ccccc3[nH]c1n1cncc21 as the compound, how does the residual activity read?
Answer: Its residual activity is 82%.

Question: NC(=O)Nc1sc(-c2ccc(F)cc2)cc1C(N)=O was tested. Which residual activity did it give?
Answer: Its residual activity is 92%.

Question: Which residual activity does the source give for O=C1Nc2ccc(Cl)cc2/C1=C/c1cc(Cl)c(O)c(Cl)c1 here?
Answer: The residual activity was 68%.

Question: How did the residual activity turn out when CCCC(=O)Oc1ccc2[nH]c(C(=O)c3cc4ccccc4[nH]3)cc2c1 was run?
Answer: The residual activity was 88%.

target: cAMP-dependent protein kinase catalytic subunit alpha (Homo sapiens) (UniProt P17612); conditions: at 10 µM

Question: How did the residual activity turn out when COc1ccc2c(c1)c(C1=C(c3c[nH]c4ccccc34)C(=O)NC1=O)cn2CCCN(C)C was run?
Answer: The residual activity was 17%.

Question: For c1ccc(-c2cnc(Nc3ccc(OCCN4CCCC4)cc3)s2)cc1, which residual activity is on record?
Answer: The residual activity was 133%.

Question: NCCNc1ncc(C(N)=O)c(Nc2cccc(C(F)(F)F)c2)n1 was tested. Which residual activity did it give?
Answer: Its residual activity is 141%.

Question: O=C(O)/C=C/c1cc(Br)c(Br)c(Br)c1Br was tested. Which residual activity did it give?
Answer: The residual activity was 71%.

Question: For COc1cc2ncnc(Nc3cccc(Cl)c3)c2cc1OC, which residual activity is on record?
Answer: Its residual activity is 101%.

Question: O=C(CCCc1ccc(-c2ccccc2F)cc1)Nc1ccc(O)cc1 was tested. Which residual activity did it give?
Answer: The residual activity was 128%.

Question: Oc1cccc(-c2nc(N3CCOCC3)c3oc4ncccc4c3n2)c1 was tested. Which residual activity did it give?
Answer: The residual activity was 85%.

Question: How did the residual activity turn out when O=C1NC(=O)C(c2c[nH]c3ccccc23)=C1c1c[nH]c2ccccc12 was run?
Answer: The residual activity was 55%.

Question: With O=C(c1ccccc1)c1ccc(N2CCOCC2)cc1O as the compound, how does the residual activity read?
Answer: Its residual activity is 81%.

Question: How did the residual activity turn out when N#C/C(=C\c1ccc(O)c(O)c1)C(=O)NCc1ccccc1 was run?
Answer: Its residual activity is 75%.

Question: Which residual activity does the source give for Nc1ncnc2[nH]nc(Nc3ccc(F)cc3)c12 here?
Answer: Its residual activity is 77%.

Question: With COc1ccc(-c2cnc3c(-c4ccsc4)cnn3c2)cc1 as the compound, how does the residual activity read?
Answer: The residual activity was 82%.

Question: With Cn1sc(=O)n(Cc2ccccc2)c1=O as the compound, how does the residual activity read?
Answer: Its residual activity is 89%.

Question: With COc1cc2c(cc1OC)-c1n[nH]c(Nc3cccc(F)c3)c1C2 as the compound, how does the residual activity read?
Answer: Its residual activity is 98%.

Question: Which residual activity does the source give for CC(C)(C)n1nc(Cc2cccc3ccccc23)c2c(N)ncnc21 here?
Answer: Its residual activity is 8%.

Question: Nc1ncnc2c1c(-c1ccc(Oc3ccccc3)cc1)cn2C1CCCC1 was tested. Which residual activity did it give?
Answer: Its residual activity is 88%.

Question: Which residual activity does the source give for O=C1NC(=O)c2c1c1c3ccccc3[nH]c1n1cncc21 here?
Answer: Its residual activity is 88%.

Question: How did the residual activity turn out when NC(=O)Nc1sc(-c2ccc(F)cc2)cc1C(N)=O was run?
Answer: Its residual activity is 82%.

Question: How did the residual activity turn out when O=C1Nc2ccc(Cl)cc2/C1=C/c1cc(Cl)c(O)c(Cl)c1 was run?
Answer: Its residual activity is 66%.

Question: For CCCC(=O)Oc1ccc2[nH]c(C(=O)c3cc4ccccc4[nH]3)cc2c1, which residual activity is on record?
Answer: The residual activity was 89%.
